The values that follow come from ChEMBL document CHEMBL4513216, “Probing the Open Global Health Chemical Diversity Library for Multistage-Active Starting Points for Next-Generation Antimalarials” (ACS Infect Dis, 2020).

Screen size: about 69,000 compounds; about 8,600 (12%) showed an effect of 50% or more. What follows is part of a selection rich in strong results, with near analogues and random picks from the rest.

In this assay the test system is Plasmodium berghei. Description: Screen against P. berghei liver stage (PbLuc), transformed with Luciferase, at 10uM. The assay is classed as functional, HepG2. The settings on record: tested at 10 uM.
On to `COCCNc1cc(-c2ccccc2CCN)c2cc[nH]c2n1`, for which the INHIBITION is 25.8%. As for `CC(=O)N1CCN(C(=O)C2SCCc3sccc32)CC1` (stereo not given), the INHIBITION is listed as 8.47%. Regarding `Cc1cc(C)nc(N2CC[C@H](Oc3ccccc3F)[C@@H](O)CC2)n1`, the INHIBITION was found to be 42.6%. Consider `CCCNC(=O)COc1cc(C)c2c(C)nn(-c3ccc(C)cc3)c2n1`, for which the INHIBITION was determined as 15.4%.

For the molecule `Cc1noc(C)c1-c1cccc(CC2CCN(C(=O)c3cc[nH]n3)C2)n1` (stereo not given), the INHIBITION was 46.1%. In the case of `Cn1c(NCc2ccc(C(N)=O)cc2)nc2cc(Cl)ccc21`, the INHIBITION stood at 10.7%. With `COc1ncccc1CNC(=O)NC1CCCOc2ccccc21` (stereo not given), the INHIBITION is listed as 10%. With `CC(C)n1ncc2c1NC(=O)CC21C(=O)Nc2c(Br)cc(Cl)cc21` (stereo not given), the INHIBITION is 59.3%. Next, `CC(C)CCC(=O)N1CCCC2(CCN(Cc3ccccc3C#N)C2)C1` (stereo not given): 1.71%; `CNC(=O)C1Cn2ccnc2C2(CCN(Cc3cccnc3)CC2)O1` (stereo not given): 43.2%; `COc1ccccc1N1CCN(c2nc(N)nc3[nH]cnc23)CC1`: 20.6%. Under `COc1cccc(N2CCN(CC(O)c3cc(C)ccc3C)CC2)c1` (stereo not given) stands 67.9%; under `COc1nccnc1N1CCC2(CC1)C(=O)N(C)c1ccccc12`, -55%.

Turning to `CC=C(C)C(=O)NS(=O)(=O)c1ccc(C(F)(F)F)cc1`, the INHIBITION is reported as 13.2%. With `OCCCN1CCOC(c2ccc(F)cc2)C1` (stereo not given), the INHIBITION is given as 30.2%. Regarding `COc1ccc(C(C)NCc2ccsc2)cc1Cn1cccn1` (stereo not given), the INHIBITION is reported as 10.6%. Turning to `COc1cccc(NC(=O)NCC(O)c2ccc(F)cc2F)c1` (stereo not given), the INHIBITION came out at -3.7%. Consider `COc1ccc2c(c1)C(=O)NC1(CC2)CCN(Cc2ccccc2)C1` (stereo not given), for which the INHIBITION is recorded as 41.3%. Under `CC(C)c1noc(CCCC(=O)Nc2cccc(F)c2)n1` stands 27%; under `Cn1cccc1C(=O)N1CC2(CCN(C(=O)c3cccnc3)C2)C1`, 32.1%. Next, `COC(=O)c1cc(OC)ccc1NCC(=O)NCC(=O)N1CCCC1`: 2.03%. For the molecule `COCCN1CC[C@H]2CN(c3cc(OC)ncn3)C[C@@H]2C1=O`, the INHIBITION is on record as 54.1%. Regarding `CC(=O)N1CCN(CCCOc2ccccc2F)CC(C(N)=O)C1` (stereo not given), the INHIBITION was 46%.

For `CN(CCCc1cnn(C)c1)C(=O)C1CCC(=O)N(C2CCCC2)C1` (stereo not given), the INHIBITION is -7.85%. Regarding `c1cnc(N2C[C@H]3CCN(CCN4CCCC4)C[C@H]3C2)cn1`, the INHIBITION worked out at 57.5%. `Cc1nc(CN2C[C@@H]3CN(c4ncccn4)C[C@@H]3C2=O)cs1`: the INHIBITION is -12.1%. Next, `CCc1noc(C(C)N2CCC(N3CCCC3)CC2)n1` (stereo not given): 50.4%. Next, `COCCOCC(=O)Nc1ccc(Br)cc1F`: -6.32%; `Cc1cnc(NCCCN2CCCCC2CO)nc1` (stereo not given): 20.8%. As to `CSCC(=O)N1CCCC(c2cc(C)[nH]n2)C1` (stereo not given), the INHIBITION turned out to be 28%. Under `CNC(=O)CNC1CC2(CCN(c3ncccn3)CC2)c2ccccc21` (stereo not given) stands 2.4%; under `Cc1nc(C)n(CC2CCCN(CC3CCCCC3)C2)n1` (stereo not given), 15.6%. `O=C1CCNc2cc3c(cc2CN1Cc1ccco1)OCO3`: the INHIBITION was 4.82%. Turning to `Cc1cnn(CCNCc2ccccc2F)c1`, the INHIBITION is listed as -14.6%. For `Cc1ccnn1CCC(=O)N1CCCC2(C1)NC(=O)c1ccccc1O2` (stereo not given), the INHIBITION was -2.2%.

With `CN(Cc1ccco1)[C@@H]1CN(C(=O)c2cnccn2)C[C@@H]2CCCO[C@@H]21`, the INHIBITION is -2.17%. With `CCCN1CCc2[nH]nc(C(=O)N3CCNC(=O)C3)c2C1`, the INHIBITION is on record as -9.42%. Next, `O=C(Cc1cccc(F)c1)N1C[C@H]2CN(Cc3ccccn3)C[C@H]2C1`: 9.97%; `CCCn1ncc(CN2C[C@@H]3CCCN3C[C@H]2Cc2ccccc2)c1C`: 57.5%. As for `CC(C)N1CCC(CC(=O)NC(C(=O)O)c2ccc(F)cc2)CC1` (stereo not given), the INHIBITION worked out at 33.9%. Take `Cn1ccnc1C(=O)N1CCC2(CCN2c2ncccn2)C1` (stereo not given): the INHIBITION turned out to be 71.3%.

`CNC(=O)CN1CCOCC2(CCCN(Cc3ccoc3)C2)C1` (stereo not given): the INHIBITION is reported as -2.35%. For `CN1CC2(CCN(C(=O)Cc3ccccn3)CC2)OCC1=O`, the INHIBITION was -28.2%.

With `CCS(=O)(=O)c1ccc(CNc2c(Cl)cccc2C#N)cc1`, the INHIBITION was determined as 74.9%. With `COCCOc1cccc(C(=O)N2CCCC(n3ccnc3)C2)c1` (stereo not given), the INHIBITION was 33.7%.

In the case of `c1ccc(-n2cc(CNCC3CCCN3c3cccnn3)cn2)cc1` (stereo not given), the INHIBITION is 41.5%. With `N#Cc1ccc(CN2CCN(c3cncc(Cl)n3)CC2=O)cc1`, the INHIBITION is -5.33%. Under `COc1ccc2c(c1)OC1(CCN(Cc3ccc(F)cc3)CC1)CC2=O` stands 51.6%. Next, `CC(C)C(C)NC(=O)c1ncn2c1CN(C)S(=O)(=O)c1ccccc1-2` (stereo not given): 8.03%; `CCS(=O)(=O)c1ncc(CN2CCSCC2)n1CCc1ccccc1`: 58.9%; `NC(=O)CC1CCN(Cc2ccccc2OCC(F)(F)F)CC1`: 16.1%. Regarding `CS(=O)(=O)N1CCCC(C(=O)Nc2cnn(COCC(F)(F)F)c2)C1` (stereo not given), the INHIBITION is given as 4.08%. With `NC(=O)c1ccc(CN2CCCC(N3CCCC3)C2)cc1` (stereo not given), the INHIBITION is on record as -3.95%. As for `CC(O)CN1CCC(CNCc2cccc(C(=O)N(C)C)c2)CC1` (stereo not given), the INHIBITION is given as -38.7%. Next, `COC(=O)CN(C(=O)c1ccc(-n2ccnc2)cc1)C1CCCC1`: 0.566%. For `O=S(=O)(Cc1ccccc1F)NC(CO)c1ccco1` (stereo not given), the INHIBITION is given as 45.1%. Under `O=C([C@@H]1CC[C@@H]2[C@@H](CCN2c2ccncn2)O1)N1CCCCO1` stands 5.68%; under `CC(C)N(Cc1ccc(C(=O)O)o1)C(C)C`, 69.6%; under `Cc1c(C2CCCN(C(=O)c3ccncc3)C2)n2c(nc1=O)CCC2` (stereo not given), 20.8%. `Cc1nc(CN2CCC3(CC2)NC(=O)CC3c2ccccc2)cs1` (stereo not given): the INHIBITION amounted to 34.1%. Under `NC(=O)C1CCN(CC(=O)NCCn2cc(Cl)cn2)CC1` stands 45.2%; under `CCCn1nccc1-c1cc(C2CCN(S(C)(=O)=O)CC2)ccn1`, 55.6%. For `CN(C)CCn1c(=O)oc2ccc(NC(=O)CSc3ccccc3)cc21`, the INHIBITION worked out at 24.3%. `O=C1CCCN1c1cccc(CNCc2nc(C3CC3)no2)c1`: the INHIBITION was found to be 29.6%.

In the case of `CCN(CC)C(=O)CN(C)C(=O)c1ccc(-c2ccsc2)nc1C`, the INHIBITION is reported as 59.5%. With `CNC(=O)[C@H]1C[C@H]2CN(Cc3ccc(C)cc3)C[C@@H]1O2`, the INHIBITION is 9.65%. Regarding `CC(=O)N[C@@H]1CN(S(=O)(=O)Cc2ccccc2)C[C@H]1C(C)C`, the INHIBITION is given as 41.6%. Under `Cc1cnn(CC2CCCN2Cc2coc(-c3cccc(F)c3)n2)c1` (stereo not given) stands 80.8%; under `CCN(CC)C(=O)N1CCOCC1c1c(C)nn(C)c1C` (stereo not given), 10.7%; under `Cc1cc(CNC(=O)c2cc(NC(=O)C(C)C)ccc2Cl)no1`, 68.3%. For `Cc1ccc(C(CNCC2CC2)N2CCOCC2)s1` (stereo not given), the INHIBITION worked out at -23.2%. For `Cc1noc(C)c1CN1CCc2ncc(CN3CCCC3)n2CC1`, the INHIBITION is reported as 40.8%. For the molecule `NC(=O)c1cn(CC2CC2)c(C2CC2)n1`, the INHIBITION is listed as -2.03%. Next, `CC(=O)c1cccc(NC(=O)NCCc2nnc[nH]2)c1`: 66.5%. Regarding `CCc1nnc2n1CC(CNCc1nc(C)c(C)o1)CC2` (stereo not given), the INHIBITION came out at -8.22%.

As to `Cc1cc(NC(=O)CN2CCCC2c2noc(C3CC3)n2)no1` (stereo not given), the INHIBITION was 21.6%.

In the case of `CC(=O)Nc1nc(CN2CCOC(Cn3cccn3)C2)cs1` (stereo not given), the INHIBITION is 31.3%. Regarding `c1cc(CN2CC[C@@H]3[C@@H](CO[C@H]3CN3CCOCC3)C2)cs1`, the INHIBITION is reported as -20.1%. As to `O=C(NCCNS(=O)(=O)N1CCCCCC1)c1ncccc1O`, the INHIBITION stood at -13.6%. Regarding `CCS(=O)(=O)N1CCc2ccc(NC(=O)Nc3ccccc3C)cc21`, the INHIBITION was 34.5%. As for `Cc1cnc(NC(C)Cc2cccnc2)nc1N(C)C` (stereo not given), the INHIBITION was 55%. Consider `COc1ccc(OC)c(C(C)NC(=O)c2nn(C)c(C)c2Br)c1` (stereo not given), for which the INHIBITION was -1.84%.

Take `O=C1CC(c2ccc(C(=O)O)cc2)c2cnn(Cc3ccco3)c2N1` (stereo not given): the INHIBITION amounted to -8.04%.

Turning to `Cc1cccc(C(=O)N2CCc3c(CN(C)C)nn(C)c3C2)n1`, the INHIBITION turned out to be 38.3%. Take `O=C(NCCNc1cccnc1)C(c1cccnc1)N1CCCC1` (stereo not given): the INHIBITION is -0.55%. For the molecule `Cc1cc(C)nc(N2CCCC(c3nccn3CCCN(C)C)C2)c1` (stereo not given), the INHIBITION came out at 17.1%.

With `Cc1nc(C)n(CC2CCCN2Cc2ncc(C(C)(C)C)o2)n1` (stereo not given), the INHIBITION is 63.5%. `CC(C(=O)O)n1nc(C(F)(F)F)c(Br)c1C1CC1` (stereo not given): the INHIBITION is reported as 38.3%.

For the molecule `Cc1cccc(CN2CCC3(CCCN(Cc4cnn(C)c4)C3)C2)n1` (stereo not given), the INHIBITION amounted to 64.7%.

`O=C1NC(c2ccccc2)=N[C@@]12CC[C@@H]1CN(S(=O)(=O)C3CC3)C[C@@H]12`: the INHIBITION was determined as 76.4%.

Take `Cc1nc(C)n(CC2CCCN(c3ncnc4ccccc34)C2)n1` (stereo not given): the INHIBITION came out at 88.2%.

Turning to `CCc1nc(C2CCCN(C(=O)c3ccc4[nH]cnc4c3)C2)no1` (stereo not given), the INHIBITION is on record as 5.7%.

As to `COCc1ncn2c1CN(C(=O)c1ccco1)CC2`, the INHIBITION was determined as 4.57%.

As for `COc1ccc(CC(=O)N2CCCC2c2nc(C)c(C)c(O)n2)cc1` (stereo not given), the INHIBITION came out at 46%.

Regarding `Cc1[nH]ccc1C(=O)N(C)C1CC(=O)N(Cc2ccccc2)C1=O` (stereo not given), the INHIBITION amounted to 54.4%. Next, `Cc1cc(C)n(CCN(C)Cc2c[nH]nc2-c2ccc3c(c2)OCO3)n1`: 26.7%; `COc1ccc(CCNC2CCCN(Cc3noc(C)n3)C2)cc1` (stereo not given): 35.9%; `COCc1csc(NC(=O)NCc2ccccn2)n1`: -3.99%. For `CC(C(=O)NCc1ccnc(N2CCN(C)CC2)c1)S(C)(=O)=O` (stereo not given), the INHIBITION was 23.333%. Take `O=C(NCCC(=O)N1CCCc2ccccc21)c1cc(F)cc(F)c1`: the INHIBITION is listed as -19.9%. Regarding `CCNC(=O)N(C)C(c1ccccc1)c1ccccn1` (stereo not given), the INHIBITION is recorded as -16%. For the molecule `COCCCS(=O)(=O)N1CCN(Cc2cccn2C)CC1`, the INHIBITION was 51.1%.

Turning to `COCc1cnc2n1CCN(C1CCC1)C2C` (stereo not given), the INHIBITION is recorded as 42.6%. Regarding `COCCN(Cc1cccnc1)S(=O)(=O)c1ccc(F)cc1C`, the INHIBITION came out at 26%.

Consider `Cc1nc(CN2CCC23CCN(Cc2ccoc2)CC3)cs1`, for which the INHIBITION was 26.7%. For `COCCNC(=O)Cn1cc(NC(=O)c2cc(Cl)c(Cl)n2C)cn1`, the INHIBITION is on record as 12.9%. On to `CS(=O)(=O)N1Cc2ccccc2C2(CCN(C(=O)c3ccno3)CC2)C1`, for which the INHIBITION is given as 55.7%. Next, `CNC(=O)[C@H]1CC[C@@H]2[C@@H](CCN2CCOCc2ccccc2)O1`: 45.7%; `O=C(C1CC1)N1CCCC1C1CCN(Cc2ccccc2)CC1` (stereo not given): -12.6%; `CC(C(=O)Nc1cccc(C(F)(F)F)c1)N(C)CCN1CCOCC1` (stereo not given): 35.2%.
